Laboratory results taken from PubChem BioAssay AID1159580 (chemical genetic matrix, 2015).
In all, about 5,500 compounds went through this assay and about 2,000 (36%) were called active. Not shown: some 18% with an inconclusive outcome. Cut-off read from the data, not from the text of the source: active = normalized growth mostly below about 0.91 (no sharp cut-off); inconclusive = no clear call, values can overlap the other calls; inactive = mostly above about 0.92. The list shows a part of the results.

Assay: chemical genetic growth profiling, strain panel (AID 1159580);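 note: tested at 20 µM; growth read once vehicle control cultures reached saturation at 30 °C; 1 = growth at the plate median or of vehicle wells; lower values mean less growth of the strain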
Settings: S. cerevisiae deletion strains, growth OD
[1] = locus YAR019C, strain CDC15, active compounds read low
[2] = locus YBL105C, strain PKC1, active compounds read low
[3] = locus YBR135W, strain CKS1, active compounds read low
[4] = locus YBR136W, strain MEC1, active compounds read low
[5] = locus YBR160W, strain CDC28, active compounds read low
[6] = locus YDL017W, strain CDC7, active compounds read low
[7] = locus YDL028C, strain MPS1, active compounds read low
[8] = locus YDL101C, strain DUN1, active compounds read low
[9] = locus YDL214C, strain PRR2, active compounds read low
[10] = locus YDR052C, strain DBF4, active compounds read low
[11] = locus YDR054C, strain cdc34, active compounds read low
[12] = locus YDR226W, strain ADK1, active compounds read low
[13] = locus YDR477W, strain SNF1, active compounds read low
[14] = locus YER123W, strain YCK3, active compounds read low
[15] = locus YER133W, strain GLC7, active compounds read low
[16] = locus YFL009W, strain cdc4, active compounds read low
[17] = locus YFL029C, strain CAK1, active compounds read low
[18] = locus YFR003C, strain YPI1, active compounds read low
[19] = locus YFR019W, strain FAB1, active compounds read low
[20] = locus YFR028C, strain CDC14, active compounds read low
[21] = locus YGR040W, strain KSS1, active compounds read low
[22] = locus YGR052W, strain FMP48, active compounds read low
[23] = locus YGR092W, strain DBF2, active compounds read low
[24] = locus YHR030C, strain SLT2, active compounds read low
[25] = locus YHR079C, strain IRE1, active compounds read low
[26] = locus YHR082C, strain KSP1, active compounds read low
[27] = locus YHR205W, strain SCH9, active compounds read low
[28] = locus YIL147C, strain SLN1, active compounds read low
[29] = locus YJL095W, strain BCK1, active compounds read low
[30] = locus YJL128C, strain PBS2, active compounds read low
[31] = locus YJL157C, strain FAR1, active compounds read low
[32] = locus YJR066W, strain TOR1 (second series), active compounds read low
[33] = locus YJR066W, strain TOR1, active compounds read low
[34] = locus YKL048C, strain ELM1, active compounds read low
[35] = locus YKL067W, strain YNK1, active compounds read low
[36] = locus YKL101W, strain HSL1, active compounds read low
[37] = locus YKL193C, strain SDS22, active compounds read low
[38] = locus YKL203C, strain TOR2, active compounds read low
[39] = locus YLR113W, strain HOG1, active compounds read low
[40] = locus YLR133W, strain CKI1, active compounds read low
[41] = locus YLR403W, strain SFP1, active compounds read low
[42] = locus YML070W, strain DAK1, active compounds read low
[43] = locus YMR001C, strain CDC5, active compounds read low
[44] = locus YMR205C, strain PFK2 (second series), active compounds read low
[45] = locus YMR277W, strain FCP1, active compounds read low
[46] = locus YNL006W, strain LST8, active compounds read low
[47] = locus YNL020C, strain ARK1, active compounds read low
[48] = locus YNL161W, strain CBK1, active compounds read low
[49] = locus YNL183C, strain NPR1, active compounds read low
[50] = locus YNL207W, strain RIO2, active compounds read low
[51] = locus YNL222W, strain SSU72, active compounds read low
[52] = locus YNL307C, strain MCK1 (second series), active compounds read low
[53] = locus YOL078W, strain AVO1, active compounds read low
[54] = locus YOL136C, strain PFK27, active compounds read low
[55] = locus YOR061W, strain CKA2, active compounds read low
[56] = locus YOR119C, strain RIO1, active compounds read low
[57] = locus YOR231W, strain MKK1, active compounds read low
[58] = locus YOR329C, strain SCD5, active compounds read low
[59] = locus YPL031C, strain PHO85, active compounds read low
[60] = locus YPL153C, strain RAD53, active compounds read low
[61] = locus YPL204W, strain HRR25, active compounds read low
[62] = locus YPL209C, strain IPL1, active compounds read low
[63] = locus YPL256C, strain CLN2, active compounds read low
[64] = locus YPR025C, strain CCL1, active compounds read low
[65] = strain NNK1, active compounds read low
[66] = strain TSCII, active compounds read low

Measured: normalized growth

N#C/C(=N/Nc1ccccc1)C(=O)c1ccccc1OC(F)(F)F
active: [24] 0.841 | [39] 0.816
inactive: [1] 0.922 | [2] 0.912 | [3] 0.91 | [4] 0.917 | [5] 0.916 | [6] 0.918 | [7] 0.918 | [8] 0.93 | locus YDL108W, strain KIN28, active compounds read low 0.912 | locus YDL132W, strain cdc53, active compounds read low 0.909 | [9] 0.877 | [10] 0.928 | [11] 0.922 | [12] 0.901 | [13] 0.88 | [14] 0.831 | [15] 0.898 | [16] 0.91 | [17] 0.919 | [18] 0.918 | [19] 0.903 | [20] 0.906 | [21] 0.853 | [22] 0.883 | [23] 0.797 | [25] 0.853 | [26] 0.9 | [27] 0.901 | [28] 0.912 | [29] 0.891 | [30] 0.89 | [31] 0.883 | locus YJR016C, strain ILV3, active compounds read low 0.918 | [32] 0.879 | [33] 0.885 | [34] 0.883 | [35] 0.895 | [36] 0.876 | [37] 0.919 | [38] 0.913 | [40] 0.87 | [41] 0.837 | [42] 0.879 | [43] 0.92 | [44] 0.91 | [45] 0.912 | [46] 0.915 | [47] 0.866 | [48] 0.915 | [49] 0.92 | [50] 0.905 | [51] 0.913 | [52] 0.893 | [53] 0.913 | [54] 0.845 | [55] 0.885 | [56] 0.909 | [57] 0.857 | [58] 0.922 | [59] 0.842 | [60] 0.882 | [61] 0.802 | [62] 0.915 | [63] 0.881 | [64] 0.919 | locus YPR106W, strain ISR1, active compounds read low 0.926 | locus YPR111W, strain DBF20, active compounds read low 0.904 | [65] 0.914 | [66] 0.902

CC(=O)/C(C#N)=N\Nc1ccc(F)cc1
active: [1] 0.429 | [2] 0.519 | [3] 0.782 | [4] 0.583 | [5] 0.723 | [6] 0.584 | [7] 0.728 | [8] 0.201 | [9] 0.118 | [11] 0.525 | [13] 0.127 | [14] 0.115 | [15] 0.17 | [16] 0.631 | [17] 0.468 | [18] 0.633 | [19] 0.115 | [20] 0.699 | [21] 0.137 | [22] 0.185 | [23] 0.102 | [24] 0.108 | [25] 0.138 | [26] 0.171 | [27] 0.102 | [28] 0.585 | [29] 0.12 | [30] 0.316 | [31] 0.102 | [32] 0.107 | [33] 0.137 | [34] 0.14 | [35] 0.117 | [36] 0.118 | [37] 0.455 | [38] 0.126 | [39] 0.178 | [40] 0.118 | [41] 0.0142 | [42] 0.123 | [43] 0.458 | [44] 0.132 | [45] 0.349 | [46] 0.57 | [47] 0.123 | [48] 0.409 | [49] 0.147 | [50] 0.632 | [51] 0.487 | [52] 0.126 | [53] 0.568 | [54] 0.114 | [55] 0.127 | [56] 0.131 | [57] 0.136 | [58] 0.488 | [59] 0.124 | [60] 0.132 | [61] 0.124 | [62] 0.587 | [63] 0.181 | [64] 0.631 | [65] 0.344 | [66] 0.512
inactive: [10] 0.957 | [12] 0.978
